# Source: PubChem BioAssay (EPA / NIEHS)
# Results filed as inconclusive are left out. The source made the active and inactive calls. The calls were made as follows, unless noted: active = hit-call score of the fitted dose curve at least 0.9, where 1 is the maximum; inconclusive = response in the unintended direction; inactive = score below 0.9.
# Assays:
# [1] = biological target: Cellular tumor antigen p53 (Homo sapiens) (UniProt P04637); assay: TOX21_p53_BLA_p2_ratio: Tox21 HCT-116 p53 Agonism Beta-lactamase Assay, Ratio, Phase 2 (AID 2283592)
# Sequence of Cellular tumor antigen p53 (Homo sapiens) (P04637 whole entry, looked up): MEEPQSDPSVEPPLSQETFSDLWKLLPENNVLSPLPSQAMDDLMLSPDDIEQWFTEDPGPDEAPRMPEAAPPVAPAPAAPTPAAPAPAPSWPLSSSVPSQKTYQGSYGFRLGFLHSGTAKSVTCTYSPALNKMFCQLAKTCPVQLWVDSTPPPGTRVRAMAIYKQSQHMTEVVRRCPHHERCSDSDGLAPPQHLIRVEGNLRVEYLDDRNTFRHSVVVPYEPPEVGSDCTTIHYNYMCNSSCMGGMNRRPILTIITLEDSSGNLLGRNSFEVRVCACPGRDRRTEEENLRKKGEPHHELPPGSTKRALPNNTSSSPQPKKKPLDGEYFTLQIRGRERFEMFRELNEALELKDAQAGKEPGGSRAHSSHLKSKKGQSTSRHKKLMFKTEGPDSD
# How it was run: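 Plated HCT116 p53-bla cells (4000/well) received compound after 5 h, then 16 h at 37C/5% CO2. CCF4-AM added, 2 h RT. Ratio of 460 to 530 nm emission taken as the p53 reporter signal.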
# [2] = biological target: Cellular tumor antigen p53 (Homo sapiens) (UniProt P04637); assay: TOX21_p53_BLA_p5_ratio: Tox21 HCT-116 p53 Agonism Beta-lactamase Assay, Ratio, Phase 5 (AID 2283599)
# How it was run: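 HCT-116 cells carrying a p53-inducible beta-lactamase reporter were seeded at 4000 cells/well and dosed after 5 h with compound in DMSO (217-fold dilution). After 16 h at 37C, CCF4-AM substrate was added for 2 h, and the 460/530 nm emission ratio was scored as gain-of-signal versus DMSO.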
# [3] = biological target: Cellular tumor antigen p53 (Homo sapiens) (UniProt P04637); assay: TOX21_p53_BLA_p4_ratio: Tox21 HCT-116 p53 Agonism Beta-lactamase Assay, Ratio, Phase 4 (AID 2283601)
# How it was run: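 HCT116 cells carrying an inducible beta-lactamase reporter were plated at 4000 cells/well, rested 5 h, then exposed to compounds in DMSO (217-fold dilution) for 16 h at 37C. CCF4-AM substrate was loaded 2 h at room temperature; 460/530 nm emission ratio scored gain-of-signal versus DMSO.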
# [4] = biological target: PGR (gene 5241) (UniProt P06401); assay: TOX21_PR_BLA_Followup_Agonist_ratio: Tox21 HEK293 Progesterone Receptor (PR) Agonism Beta-lactamase Follow-Up Assay, Ratio (AID 2283933)
# Sequence of PGR (gene 5241) (P06401 whole entry, looked up): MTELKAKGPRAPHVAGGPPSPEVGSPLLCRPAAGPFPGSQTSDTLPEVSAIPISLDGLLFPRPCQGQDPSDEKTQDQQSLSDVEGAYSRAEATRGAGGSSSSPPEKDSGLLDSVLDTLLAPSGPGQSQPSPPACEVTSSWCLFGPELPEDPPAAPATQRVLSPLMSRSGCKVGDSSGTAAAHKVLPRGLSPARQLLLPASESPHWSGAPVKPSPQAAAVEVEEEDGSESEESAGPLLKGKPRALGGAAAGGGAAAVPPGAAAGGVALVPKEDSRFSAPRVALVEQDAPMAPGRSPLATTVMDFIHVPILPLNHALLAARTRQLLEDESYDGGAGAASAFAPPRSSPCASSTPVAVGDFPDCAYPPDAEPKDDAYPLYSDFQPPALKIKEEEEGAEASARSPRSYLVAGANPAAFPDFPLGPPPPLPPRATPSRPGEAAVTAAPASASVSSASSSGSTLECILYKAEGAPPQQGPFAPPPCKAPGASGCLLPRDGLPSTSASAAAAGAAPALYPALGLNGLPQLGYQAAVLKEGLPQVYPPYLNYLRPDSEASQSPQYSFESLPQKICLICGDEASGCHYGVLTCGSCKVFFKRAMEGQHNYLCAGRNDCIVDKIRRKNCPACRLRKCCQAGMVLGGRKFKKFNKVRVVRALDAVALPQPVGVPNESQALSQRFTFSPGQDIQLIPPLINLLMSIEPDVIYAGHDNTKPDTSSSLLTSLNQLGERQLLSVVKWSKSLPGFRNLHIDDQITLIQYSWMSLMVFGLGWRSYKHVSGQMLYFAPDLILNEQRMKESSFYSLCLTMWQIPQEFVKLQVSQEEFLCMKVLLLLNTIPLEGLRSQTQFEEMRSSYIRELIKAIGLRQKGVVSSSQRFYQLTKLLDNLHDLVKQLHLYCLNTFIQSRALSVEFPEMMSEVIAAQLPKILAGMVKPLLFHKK
# How it was run: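 Ratio-based beta-lactamase reporter signal after 16 hr compound treatment of PR-UAS-bla HEK293T cells at 37C. Substrate loading lasted 2 hr at room temperature.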
# [5] = biological target: PGR (gene 5241) (UniProt P06401); assay: TOX21_PR_BLA_Followup_Antagonist_ratio: Tox21 HEK293 Progesterone Receptor (PR) Antagonism Beta-lactamase Follow-Up Assay, Ratio (AID 2283934);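 also: PR-UAS-bla HEK293T cells stimulated with 1 nM R5020 agonist for 16 hr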
# How it was run: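 Measured in PR-UAS-bla HEK293T cells co-treated with compound and 1 nM promegestone for 16 hr; beta-lactamase ratio read after 2 h FRET substrate loading, with parallel CellTiter-Glo cytotoxicity.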
# [6] = TOX21_PR_BLA_Followup_Agonist_viability: Viability Assessment in the Tox21 HEK293 Progesterone Receptor (PR) Agonism Beta-lactamase Follow-Up Assay (AID 2283935);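 also: signal loss means lower viability so actives are cytotoxic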
# How it was run: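 Viability is read as CellTiter-Glo luminescence, where loss of signal indicates cytotoxicity. The cells are PR-UAS-bla HEK293T given compounds for 16 hr at 37C and 5% CO2, in the same wells used for the bla readout.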
# [7] = biological target: PGR (gene 5241) (UniProt P06401); assay: TOX21_PR_LUC_Followup_Agonist: Tox21 HEK293 Progesterone Receptor (PR) Agonism Luciferase Follow-Up Assay (AID 2283937; active = hit-call score of the fitted dose curve at least 0.9, where 1 is the maximum; inactive = score below 0.9)
# How it was run: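 In HEK293 cells stably expressing PR-A with a luciferase reporter, compounds were incubated 16 h at 37C, and induced luminescence was quantified with ONE-Glo, multiplexed with cell viability.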
# [8] = biological target: PGR (gene 5241) (UniProt P06401); assay: TOX21_PR_LUC_Followup_Antagonist: Tox21 HEK293 Progesterone Receptor (PR) Antagonism Luciferase Follow-Up Assay (AID 2283938);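 also: curve fitted upward as signal gain over DMSO baseline despite antagonist label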
# How it was run: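 Cells are grown 5 days in charcoal-stripped-FBS assay medium, plated, left 5 h, then dosed with compound and incubated 16 h. ONE-Glo reagent is added and luminescence read after 30 min.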
# [9] = TOX21_PR_LUC_Followup_Antagonist_viability: Viability Assessment in the Tox21 HEK293 Progesterone Receptor (PR) Antagonism Luciferase Follow-Up Assay (AID 2283940)
# How it was run: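 Loss of CellTiter-Glo ATP signal indicates cytotoxicity in HEK293-PR-A-luc cells grown in 10% charcoal-stripped FBS medium, seeded 3,000 per well and incubated 16 h with compound at 37C.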
# [10] = TOX21_PR_LUC_Followup_Agonist_viability: Viability Assessment in the Tox21 HEK293 Progesterone Receptor (PR) Agonism Luciferase Follow-Up Assay (AID 2283941);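 also: loss of signal means cytotoxicity so actives lower viability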
# How it was run: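 Seeding: HEK293-PR-A-luc, 3,000 cells/well, 5 h at 37C. Treatment: compound in DMSO, 16 h, 37C. Read: CellTiter-Glo ATP luminescence, signal loss taken as lower viability.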
# [11] = TOX21_p53_BLA_p3_viability: Viability Assessment in the Tox21 HCT-116 p53 Agonism Beta-lactamase Assay, Phase 3 (AID 2283593);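 also: cells exposed to compound for 16 h before reading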
# How it was run: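 HCT-116 cells (4000/well) rested 5 h at 37C, then got DMSO compounds by pin tool (217-fold dilution) for 16 h at 37C, 5% CO2. After the bla read, CellTiter-Glo was added and luminescence read at 30 min, room temperature.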
# [12] = biological target: Cellular tumor antigen p53 (Homo sapiens) (UniProt P04637); assay: TOX21_p53_BLA_p3_ratio: Tox21 HCT-116 p53 Agonism Beta-lactamase Assay, Ratio, Phase 3 (AID 2283596)
# How it was run: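 Cells were seeded at 4000/well, rested 5 h at 37C, then dosed with DMSO compound solutions (217-fold dilution) for 16 h. CCF4-AM substrate was loaded for 2 h at room temperature, and the 460/530 nm emission ratio was fitted for gain of signal versus DMSO.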
# [13] = TOX21_p53_BLA_p5_viability: Viability Assessment in the Tox21 HCT-116 p53 Agonism Beta-lactamase Assay, Phase 5 (AID 2283600)
# How it was run: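 Workflow: seed 4000 cells per well, wait 5 h, add compounds (DMSO, 217-fold dilution), incubate 16 h, load CCF4-AM 2 h, add CellTiter-Glo, read luminescence after 30 min.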
# [14] = TOX21_p53_BLA_p4_viability: Viability Assessment in the Tox21 HCT-116 p53 Agonism Beta-lactamase Assay, Phase 4 (AID 2283597);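 also: hits lower the luminescence signal meaning cytotoxicity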
# How it was run: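 Readout: ATP luminescence (CellTiter-Glo), measured 30 min after reagent addition at RT. The reagent followed a 2 h CCF4-AM incubation, and the cells had been exposed to compound for 16 h at 37C.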
smiles,measurement,setting,value
c1ccc2c(c1)Sc1ccccc1N2CCN1CCCC1,outcome,[1],inactive
same,outcome,[2],inactive
same,outcome,[3],inactive
CN1CC[C@H](c2c(O)cc(O)c3c(=O)cc(-c4ccccc4Cl)oc23)[C@H](O)C1,outcome,[4],inactive
same,AC50,[5],206 nM (active)
same,outcome,[6],inactive
same,outcome,[7],inactive
same,AC50,[8],565 nM (active)
same,outcome,[9],inactive
same,outcome,[10],inactive
NCCCC(O)(P(=O)(O)O)P(=O)(O)O,outcome,[11],inactive
same,outcome,[12],inactive
same,outcome,[2],inactive
same,outcome,[13],inactive
N[C@H]1CN(c2c(F)cc3c(=O)c(C(=O)O)cn(C4C[C@H]4F)c3c2Cl)CC12CC2 (stereo not given in full),outcome,[11],inactive
same,outcome,[12],inactive
same,outcome,[14],inactive
same,outcome,[13],inactive
same,outcome,[3],inactive
CC1=C(/C=C/C(C)=C/C=C/C(C)=C/C=C/C=C(C)/C=C/C=C(C)/C=C/C2=C(C)C(=O)CCC2(C)C)C(C)(C)CCC1=O,outcome,[11],inactive
same,outcome,[12],inactive
same,outcome,[2],inactive
same,outcome,[13],inactive
same,outcome,[3],inactive
Cc1ccc(S(=O)(=O)NC(=O)NC2CCCC2)cc1,outcome,[11],inactive
same,outcome,[12],inactive
same,outcome,[2],inactive
same,outcome,[13],inactive
same,outcome,[3],inactive
CN(C)CCCNCCCN,outcome,[11],inactive
same,outcome,[12],inactive
same,outcome,[2],inactive
same,outcome,[13],inactive
same,outcome,[3],inactive
CC(=O)c1ccc(C(C)=O)cc1,outcome,[11],inactive
same,outcome,[12],inactive
same,outcome,[2],inactive
same,outcome,[13],inactive
CCCCCCCCCCCCCCCC(=O)O[C@@H]1CC(C)=C(/C=C/C(C)=C/C=C/C(C)=C/C=C/C=C(C)/C=C/C=C(C)/C=C/C2=C(C)C[C@@H](OC(=O)CCCCCCCCCCCCCCC)CC2(C)C)C(C)(C)C1,AC50,[11],36200 nM (active)
same,outcome,[12],inactive
same,outcome,[14],inactive
same,outcome,[3],inactive
CN=C(NC#N)Nc1ccc(C2=NNC(=O)CC2C)cc1 (stereo not given),outcome,[11],inactive
same,outcome,[12],inactive
same,outcome,[3],inactive
Cn1cnc2ncnc(N)c21,outcome,[11],inactive
same,outcome,[12],inactive
same,outcome,[2],inactive
same,outcome,[13],inactive
same,outcome,[3],inactive
O=C(O)c1ccc(NC(=O)[C@H](Cc2ccc(O)cc2)NC(=O)c2ccccc2)cc1,outcome,[11],inactive
same,outcome,[12],inactive
same,outcome,[14],inactive
same,outcome,[13],inactive
same,outcome,[3],inactive
